# Jurkat NFkB inh = inhibitors of the PMA/ionomycin-induced NF-kB reporter in Jurkat cells; PMA/ionomycin-induced NF-kB luciferase reporter, luminescence; AID 435003; inhibition, % at 4 µM; actives 0.53% (n = 330,000); in the data active means inhibition above about 50%
# Gli-Sufu antag = blocks Gli-Sufu signaling in a luciferase reporter; Sufu-KO-LIGHT fibroblasts, Gli luciferase reporter luminescence; inhibition, % at 5 µM; actives 0.74% (n = 340,000); AID 588413;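 active means inhibition above about 55%, limit read from the data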;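 further: 0% = DMSO-treated cells and 100% = wells with medium but no cells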
# Mdm2-MdmX inh = disrupts the human Mdm2-MdmX interaction; O15151+Q00987; SaOS-2 split-luciferase Mdm2/MdmX complementation, luminescence; inhibition, % at 8 µM; actives 3% (n = 330,000);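 active means inhibition of at least 50% at 8 µM in the primary screen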
# Target sequence (O15151 whole entry, looked up): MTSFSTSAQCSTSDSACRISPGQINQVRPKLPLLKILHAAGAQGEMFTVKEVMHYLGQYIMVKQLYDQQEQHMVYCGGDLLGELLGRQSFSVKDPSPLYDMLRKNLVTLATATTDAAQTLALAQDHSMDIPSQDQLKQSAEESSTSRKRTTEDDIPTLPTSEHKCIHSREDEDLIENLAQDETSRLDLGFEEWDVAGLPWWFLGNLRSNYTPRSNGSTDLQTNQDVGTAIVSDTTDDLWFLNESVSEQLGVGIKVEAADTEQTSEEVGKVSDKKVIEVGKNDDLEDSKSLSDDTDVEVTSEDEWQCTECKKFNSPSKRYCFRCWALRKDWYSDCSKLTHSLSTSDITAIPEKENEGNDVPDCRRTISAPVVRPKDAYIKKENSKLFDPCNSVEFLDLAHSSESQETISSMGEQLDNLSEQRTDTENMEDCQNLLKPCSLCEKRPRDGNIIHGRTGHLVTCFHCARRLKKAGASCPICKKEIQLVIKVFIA
# Target sequence (Q00987 whole entry, looked up): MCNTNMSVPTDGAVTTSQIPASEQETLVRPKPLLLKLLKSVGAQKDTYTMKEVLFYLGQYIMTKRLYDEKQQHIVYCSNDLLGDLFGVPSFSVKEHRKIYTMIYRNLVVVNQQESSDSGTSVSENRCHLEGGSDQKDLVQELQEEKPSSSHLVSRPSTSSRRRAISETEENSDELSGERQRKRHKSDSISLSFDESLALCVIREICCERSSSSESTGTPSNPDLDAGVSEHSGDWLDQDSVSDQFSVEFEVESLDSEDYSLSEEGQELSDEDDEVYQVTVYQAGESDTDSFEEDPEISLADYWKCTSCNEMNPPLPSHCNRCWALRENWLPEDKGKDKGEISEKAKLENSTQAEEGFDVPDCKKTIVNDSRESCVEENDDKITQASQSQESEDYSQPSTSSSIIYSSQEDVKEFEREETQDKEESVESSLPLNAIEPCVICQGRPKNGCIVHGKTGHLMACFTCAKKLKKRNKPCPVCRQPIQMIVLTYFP
# 697 NFkB inh = inhibitors of the PMA/ionomycin-induced NF-kB reporter in 697 B cells; 697 B-cell NF-kB luciferase reporter, 16 h; inhibition, % at 4 µM; actives 0.33% (n = 330,000); AID 435022; in the data active means inhibition above about 35%
# Beta cell apopt = blocks beta cell apoptosis. INS-1E cytokine-induced death, ATP luminescence, 48 h; percent of positive-control rescue, neutral wells zero. protection from apoptosis, % (test concentration not listed). actives 0.8% (n = 300,000);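 active means Every replicate reaches about 75%, or at least half do and their mean reaches it too, limit read from the data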;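 further: 0% = cytokine-treated negative control wells and 100% = positive control rescue; higher means more ATP so stronger rescue from cytokine killing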
# CSC inhib = blocks cancer stem cells. cancer stem cell-like cells viability, luminescence. inhibition, % at 7.5 µM. actives 1.1% (n = 300,000). AID 2717; in the data active means inhibition above about 75%; tested in HMLE shEcad cells
# Jurkat NFkB conf = inhibitors of the PMA/ionomycin-induced NF-kB reporter in Jurkat cells, retest; actives 27% (n = 2,700); Jurkat NF-kB luciferase, 16 h; shares compounds with Jurkat NFkB inh; inhibition, % at 4 µM;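 active means inhibition reaching about 45% at 4 µM in either replicate, limit read from the data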;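 further: plate controls were PMA/ionomycin stimulated DMSO wells for no effect and unstimulated DMSO wells for full effect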
# 697 NFkB conf = lowers PMA/ionomycin-induced NF-kB signal in 697 B cells | inhibition, % at 4 µM | shares compounds with 697 NFkB inh | actives 35% (n = 2,000) | 697 B-cell NF-kB luciferase, 16 h | AID 449746; in the data active means inhibition mostly above about 28%, no sharp cut-off; inactive means mostly below about 22%
# Mdm2-MdmX conf = human Mdm2/MdmX binding inhibition, confirmed. shares compounds with Mdm2-MdmX inh. luminescent assay. inhibition, % at 8 µM. actives 55% (n = 10,000). AID 489028; in the data active means inhibition above about 40%
# FLuc counter = full-length luciferase inhibition in Mdm2/MdmX counter-screen. shares compounds with Mdm2-MdmX inh. SaOS-2 full-length luciferase counterscreen, luminescence. inhibition, % at 8 µM. actives 77% (n = 6,200). AID 504607;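 active means mean inhibition at 8 µM reaching about 37%, which flags the compound as non-specific, limit read from the data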;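 further: p53-null SaOS-2 cells with luciferase driven by a doxycycline-inducible promoter; compound on cells about two nights before reading with doxycycline added after day one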
# * marks the source's active call; other numbers are inactive results; i = inactive; . = no result given. Sampled rows, rich in hits. Any-hit rate of the full collection: about 4.5%.
SMILES,Jurkat NFkB inh,Gli-Sufu antag,Mdm2-MdmX inh,697 NFkB inh,Beta cell apopt,CSC inhib,Jurkat NFkB conf,Mdm2-MdmX conf,FLuc counter,others
C[C@]12CC[C@H](O)C[C@H]1CC[C@@H]1[C@@H]2CC[C@]2(C)[C@@H](C3=CC(=O)OC3)CC[C@]12O,101.1*,-0.4,75.4*,8.8,-3.3,95.2*,91.4*,73.3*,52.8*,
C[C@]12CC[C@H](O)C[C@H]1CC[C@@H]1[C@@H]2C[C@@H](O)[C@]2(C)[C@@H](C3=CC(=O)OC3)CC[C@]12O,97.6*,-2.5,72.7*,-271.9,4.7,84.4*,74.1*,72.9*,34.0,697 NFkB conf=-330.8
CS(=O)(=O)N1Cc2ccccc2-n2nncc2C1,.,-0.3,.,.,.,.,.,.,.,
CC(=O)OC(C)(C)/C=C/C(=O)[C@](C)(O)C1[C@H](O)C[C@@]2(C)C3CC=C4C(C[C@H](O)C(=O)C4(C)C)[C@]3(C)C(=O)C[C@]12C (stereo partly drawn),92.4*,84.7*,99.7*,55.7*,57.5,69.6,61.8*,100.0*,1.0,697 NFkB conf=71.0*
CC1(C)C[C@H]2C=C(C=O)[C@]3(C=O)C[C@]3(C)[C@H]2C1,94.4*,22.4,100.3*,-153.1,105.3*,-5.8,52.0*,99.8*,-0.6,
Nc1c2c(nc3sc4c(c13)CCCC4)CCCCC2,-174.4,6.1,-189.3,-224.1,3.7,-2.0,-93.9,.,.,
C[C@]12CCC3C(CC[C@H]4C[C@@H](O)CC[C@]34C)C1CC[C@@H]2OC(=O)[C@H](N)CCCCN (stereo partly drawn),-19.0,6.0,43.0,3.8,9.0,10.5,.,.,.,
N#CC1c2ccccc2-n2nncc2CN1S(=O)(=O)c1ccccc1 (stereo not drawn),.,-7.3,.,.,.,.,.,.,.,
Cc1ccc2c(c1)C1CN(C)CCC1N2C(=O)CCCN1C(=O)c2cccc3cccc(c23)C1=O (stereo not drawn),1.5,15.9,50.8*,19.6,2.9,-7.0,.,22.6,.,
Cc1ccc(N2C(=O)NC(=O)/C(=C\C=C\c3ccco3)C2=O)cc1C,.,8.5,.,.,97.0*,53.3,.,.,.,
CCOC(=O)CC(NC(=O)C(Cc1ccc(N(CCCl)CCCl)cc1)NC(C)=O)C(=O)OCC (stereo not drawn),6.9,49.4,81.0*,13.8,16.6,50.1,.,56.8*,15.4,
OCC1CN1C1CCCCC1 (stereo not drawn),.,2.2,.,.,.,.,.,.,.,
C=C1C(=O)O[C@@H]2C[C@@H](C)[C@@H]3C4OC4C(=O)[C@@]3(C)[C@@H](O)[C@H]12 (stereo partly drawn),57.9*,18.5,100.6*,i,104.5*,75.2*,23.4,99.8*,4.9,697 NFkB conf=-447.6
NC(=O)c1c(Br)n(C2OC(CO)C(O)C2O)c2ncnc(N)c12 (stereo not drawn),.,4.1,.,.,.,.,.,.,.,
C=C1C(=O)O[C@H]2C[C@@H](C)[C@@H]3C=CC(=O)[C@@]3(C)C[C@H]12,87.7*,61.1*,100.3*,-341.3,104.1*,89.1*,62.7*,96.1*,53.2*,697 NFkB conf=-235.4
CC(C)c1oc(=O)cc2c1[C@@H](O)[C@H]1OC(=O)[C@@]3(C)CC[C@@H](O)[C@@]2(C)C13 (stereo partly drawn),72.1*,20.4,63.3*,-19.0,-10.8,16.3,59.9*,60.7*,64.5*,
CC(C)c1oc(=O)cc2c1[C@@H](O)[C@H]1OC(=O)[C@@]3(C)C[C@@H](O)[C@@H](O)[C@@]2(C)C13 (stereo partly drawn),90.1*,46.5,81.2*,-264.6,11.8,43.1,90.5*,57.7*,29.6,697 NFkB conf=-98.8
COC(=O)C1=C(C(=O)OC)SC2(S1)C(C(=O)OC)=C(C(=O)OC)Sc1c2ssc1=O,.,22.6,.,.,.,.,.,.,.,
CC1(C(=O)O)CC12c1ccccc1-c1ccccc12 (stereo not drawn),.,-4.9,.,.,.,.,.,.,.,
CN1/C(=C\C=C\C2=[N+](C)c3ccc4ccccc4c3C2(C)C)C(C)(C)c2ccccc21,99.0*,.,99.9*,24.4,100.2*,114.9*,84.0*,99.8*,-0.3,
CC1([N+](=O)[O-])COP(=O)(NC2CCCC2)OC1 (stereo not drawn),.,2.8,.,.,.,.,.,.,.,
O=C1C(=O)c2ccccc2-c2ccccc21,34.4,21.6,99.1*,15.4,121.1*,107.3*,.,100.0*,0.4,
COC1C(O)C(C)OC(OC2C(Oc3cccc4c(O)c5c(=O)oc6ccc(C)c7c(=O)oc(c34)c5c67)OC(C)C(O)C2O)C1O (stereo not drawn),.,4.0,.,.,.,.,.,.,.,
CC(=O)O[C@@]12CO[C@@H]1C[C@H](O)[C@@]1(C)C(=O)[C@H](O)C3=C(C)[C@@H](OC(=O)[C@H](O)[C@@H](NC(=O)c4ccccc4)c4ccccc4)C[C@@](O)([C@@H](OC(=O)c4ccccc4)C12)C3(C)C (stereo partly drawn),68.4*,-1.4,53.6*,-29.7,10.9,59.8,63.7*,62.9*,50.1*,
CN(C)CCN(CC1CCCN(Cc2ccccc2F)C1)C(=O)Cc1ccccc1F (stereo not drawn),.,.,.,.,-0.9,16.4,.,.,.,
SMILES,Jurkat NFkB inh,Gli-Sufu antag,Mdm2-MdmX inh,697 NFkB inh,Beta cell apopt,CSC inhib,Jurkat NFkB conf,Mdm2-MdmX conf,FLuc counter,others
C[C@H]1C/C=C/[C@H]2[C@H](O)[C@H](C)[C@@](C)(O)[C@H]3[C@H](Cc4ccccc4)NC(=O)[C@]32[C@H](O)/C=C/[C@](C)(O)C1,0.7,-9.2,31.7,16.2,13.8,-3.0,.,.,.,
CC(=O)O[C@H]1C(=O)[C@@]2(C)C([C@H](OC(=O)c3ccccc3)[C@]3(O)C[C@H](OC(=O)[C@H](O)[C@@H](NC(=O)Cc4ccccc4)c4ccccc4)C(C)=C1C3(C)C)[C@]1(OC(C)=O)CO[C@@H]1C[C@@H]2O (stereo partly drawn),61.7*,-7.0,65.7*,-1.9,4.8,-6.1,62.5*,65.7*,41.6*,
CC1=C(C)CC2(CC1)C(=O)NC(=O)NC2=O,.,-24.1,.,.,.,.,.,.,.,
Oc1ccc(O)c2c1C1(Cl)C(Cl)=C(Cl)C2(Cl)C1(Cl)Cl,.,-2.1,.,.,.,.,.,.,.,
NC(N)=N/N=C/c1ccc(N(c2ccccc2)c2ccccc2)cc1,60.8*,-2.4,96.7*,-8.4,109.8*,110.4*,6.9,99.5*,29.9,
CCCCn1c(O)c(C(=O)/C=C/c2ccc3c(c2)OCO3)c(=O)[nH]c1=O,-8.2,-15.4,9.4,-14.4,.,-5.9,.,.,.,
